# The full list was thinned out, with hits kept by preference.
# nsP2pro primary: CHIKV nsP2 protease inhibition, primary qHTS. FRET peptide cleavage, nsP2pro, fluorescence 1 h. Potency, µM (series often up to 24.9 µM), for the others: at the highest dose activity change, negative = inhibition, usual class: inhibitors. 31,000 compounds, 1.1% hits. AID 1964107; note: nearly all actives have a fitted effect of over 60% in size
#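 Enzyme 150 nM, substrate 2.5 uM (both final); Tris-HCl 10 mM pH 8.0 + 0.01% Tween 20; cpd up to 25 uM, 7 pts; 15 min preinc., 1 h RT; fluorescence ex 525/em 598.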
# CHIKV nsP2 cell: inhibits CHIKV nsP2 protease in cells | shares compounds with nsP2pro primary | cell-based CHIKV nsP2 protease reporter assay | Potency, µM (highest dose often 51.1 µM), for inactives: top-dose activity change, negative = inhibition, most hits filed as inhibitors | 450 compounds, 10% hits; note: nearly all actives have a fitted effect of over 70% in size
# Target sequence (Q8JUX6 220-798 limits assumed): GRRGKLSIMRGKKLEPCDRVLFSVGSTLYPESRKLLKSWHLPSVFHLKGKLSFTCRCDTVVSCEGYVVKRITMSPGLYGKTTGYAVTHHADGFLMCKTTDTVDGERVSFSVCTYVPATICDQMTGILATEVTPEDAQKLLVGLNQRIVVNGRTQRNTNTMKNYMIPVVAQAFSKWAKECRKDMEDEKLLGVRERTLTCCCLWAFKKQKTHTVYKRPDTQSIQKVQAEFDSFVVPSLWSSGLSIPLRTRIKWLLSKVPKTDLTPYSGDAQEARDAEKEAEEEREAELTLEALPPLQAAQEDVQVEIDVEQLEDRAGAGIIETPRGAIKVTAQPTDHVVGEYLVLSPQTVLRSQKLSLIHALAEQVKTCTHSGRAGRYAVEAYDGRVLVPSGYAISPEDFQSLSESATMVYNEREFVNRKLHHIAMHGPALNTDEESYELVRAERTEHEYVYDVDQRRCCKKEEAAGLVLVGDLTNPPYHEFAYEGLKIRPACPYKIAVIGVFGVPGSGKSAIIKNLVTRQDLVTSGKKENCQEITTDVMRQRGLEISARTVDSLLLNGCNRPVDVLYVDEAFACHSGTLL
# NSP2 full ctr: selectivity test for CHIKV nsP2 protease inhibitors: full-length NSP2. Full-length CHIKV NSP2 protease enzymatic counterscreen. AID 1964101. 410 compounds, 39% hits. shares compounds with nsP2pro primary. Potency, µM (highest dose often 50.7 µM), inactives show at the top dose activity change, negative = inhibition, hits mostly inhibitors; note: nearly all actives have a fitted effect of over 65% in size
# Furin counterscr: human furin inhibition, counterscreen for nsP2pro inhibitors. shares compounds with nsP2pro primary. Recombinant human furin enzymatic counterscreen, fluorogenic substrate. Potency, µM (doses to about 50.6 µM), without a hit: at the top dose activity change, negative = inhibition, most hits filed as inhibitors. 410 compounds, 6% hits
# nsP2 NS23 pep: nsP2pro inhibition on native NS2/3 peptide substrate; AID 1964103; shares compounds with nsP2pro primary; 410 compounds, 34% hits; Purified CHIKV nsP2 protease, endogenous NS2/3 peptide cleavage; Potency, µM (doses to about 51 µM), without a hit: at the top dose activity change, negative = inhibition, most hits filed as inhibitors; note: nearly all actives have a fitted effect of over 55% in size
# Papain cs: selectivity counter-screen for CHIKV nsP2 protease inhibitors: papain; Potency, µM (highest dose often 51 µM), inactives show top-dose activity change, negative = inhibition, most hits filed as inhibitors; 410 compounds, 5% hits; shares compounds with nsP2pro primary; purified papain protease activity, enzymatic inhibition
# nsP2pro conf qHTS: confirmation of CHIKV nsP2 protease inhibitors | AID 1964105 | Potency, µM (titrated, usually from 25.5 µM), for the others: at the top dose activity change, negative = inhibition, usual class: inhibitors | CHIKV nsP2 protease enzymatic activity, qHTS | 410 compounds, 43% hits | shares compounds with nsP2pro primary; note: nearly all actives have a fitted effect of over 75% in size
# HCV NS3 4A cs: HCV NS3/4A protease inhibition, counterscreen | shares compounds with nsP2pro primary | HCV NS3/4A protease biochemical counterscreen | Potency, µM (top dose mostly 50.9 µM), actives largely listed as inhibitors | 410 compounds, 20% hits; note: nearly all actives have a fitted effect of over 55% in size
# * marks the source's active call; other numbers are inactive results; i = inactive; ? = inconclusive; nt = no result shown; [ ] = dose if it differs, or a comment. Calls come from the whole dose curve. % is set by controls: 0 for no effect and ±100 for the full control effect; potency is the fitted concentration of half-maximal effect.
SMILES,nsP2pro primary,CHIKV nsP2 cell,NSP2 full ctr,Furin counterscr,nsP2 NS23 pep,Papain cs,nsP2pro conf qHTS,HCV NS3 4A cs
CC1=C(C(=O)O)N2C(=O)[C@@H](NC(=O)[C@H](N)c3ccccc3)[C@H]2SC1,0.313µM*,-5.8%,0.3%,-8.8%,1.2%,-9.9%,-20.7%,i
C=CCc1ccc(O)c(OC)c1,-20.4%,nt,nt,nt,nt,nt,nt,nt
FC(F)(F)c1cccc(N2CCN(C(=S)Nc3ncnc4ccccc34)CC2)c1,4.7%,nt,nt,nt,nt,nt,nt,nt
COc1cc(O)c(C(CC(=O)N2CCN(c3ccc(F)cc3)CC2)c2ccc3c(c2)OCO3)c(OC)c1 (centres undefined),-0.3%,nt,nt,nt,nt,nt,nt,nt
Nc1ccc(-c2ccc(NC(=O)c3cccs3)cn2)cc1,4.7%,nt,nt,nt,nt,nt,nt,nt
O=[N+]([O-])c1ccc(S(=O)(=O)N2CCN(c3ccnc4cc(Cl)ccc34)CC2)c([N+](=O)[O-])c1,?,5.62µM*,?,-9.6%,4.11µM*,-17.1%,?,i
Cc1ccc(S(=O)(=O)Cc2noc([C@@H]3C[C@@H](O)CN3Cc3cccc(C#N)c3)n2)cc1,-6.2%,nt,nt,nt,nt,nt,nt,nt
CC(=O)OC1CCC2(C)C(=CCC3C2CCC2(C)C(c4cccnc4)=CCC32)C1 (centres undefined),-5.7%,nt,nt,nt,nt,nt,nt,nt
N#CC1=C2SCN(C3CCCCC3)CN2C(=O)CC1c1ccc(F)cc1 (centres undefined),?,?,-1.7%,-7.2%,1.83µM*,-13.0%,12.6µM*,i
O=c1n(-c2ccc(C(F)(F)F)cc2)nc2n1CCN([S+](=O)([O-])c1ccccc1)C2,3.4%,nt,nt,nt,nt,nt,nt,nt
Cc1ccc(-c2cc(C(=O)Nc3ccn[nH]3)c3ccccc3n2)cc1C,2.2%,nt,nt,nt,nt,nt,nt,nt
CC(C)C[C@@H]1NC(=O)[C@@H]2C[C@@]34C[C@@H]5[C@@]6(C)CCCC(C)(C)C6CC[C@@]5(C)N(c5ccccc53)[C@H]4N2C1=O (some centres undefined),-8.0%[10 µM],nt,nt,nt,nt,nt,nt,nt
Cc1nccn1CCC(C(N)=O)(c1ccccc1)c1ccccc1,10.7%,nt,nt,nt,nt,nt,nt,nt
O=C(NC1CCCCC1)O[C@@H]1CO[C@H]2[C@@H]1OC[C@@H]2n1nnnc1SCc1ccco1,0.447µM*,3.0%,2.91µM*,?,6.51µM*,-7.6%,0.895µM*,?
CC(C)N1CC(C(=O)NCCc2ccc(Cl)cc2)NC1=O (centres undefined),-2.4%[39.2 µM],nt,nt,nt,nt,nt,nt,nt
C=CC1(C)CC(O)C(C(=C)C(=O)OC)C(O)C1C(=C)CO (centres undefined),-19.3%,nt,nt,nt,nt,nt,nt,nt
O=C(Nc1cccc(-c2ccc(N3CCOCC3)nn2)c1)Nc1ccc(F)cc1F,i,nt,nt,nt,nt,nt,nt,nt
O=C1NC(Cc2c[nH]c3ccccc23)C(=O)NC1Cc1c[nH]c2ccccc12 (centres undefined),6.1µM*,-1.4%[33.5 µM],-15.4%[33.5 µM],-4.7%[33.5 µM],-20.6%[33.5 µM],?,-39.3%[16.7 µM],i
COc1ccc(-c2c(NC(C)=O)sc3c2CCNC3)cc1,-17.7%,nt,nt,nt,nt,nt,nt,nt
CC(=O)Oc1ccccc1C(=O)O,-8.2%,nt,nt,nt,nt,nt,nt,nt
COc1cccc([S+](=O)([O-])N2CCC3(C2)C(=NC2CCCCC2)NC(=O)N3c2cc(F)cc(F)c2)c1 (centres undefined),3.5%,nt,nt,nt,nt,nt,nt,nt
O=C1Nc2c(Cl)cccc2/C1=C\c1cc(Cl)c(O)c(Cl)c1,i,nt,nt,nt,nt,nt,nt,nt
Cc1ccc(C(=O)N2CCc3sc(C(=O)NCc4cc(F)cc(F)c4)cc3C2)cc1,-6.4%,nt,nt,nt,nt,nt,nt,nt
O=S(=O)(c1ccccc1)N1CCC(F)(c2nc(-c3ccncc3)no2)CC1,i,nt,nt,nt,nt,nt,nt,nt

# Screening results (PubChem BioAssay)
